Where a name gives a salt, the structure may show the parent alone.
Test system: Ruminococcus gnavus DSM 108212
Assay: fold change of Tryptamine concentration vs plate DMSO controls (fold change (ratio)); higher = more amine produced, active = hit call of the paper (significant change in both replicates, either direction)
Details: incubation time: 27 h, anaerobic, 37 °C
Outline: (§1)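 Each value is the fold change relative to DMSO-only wells on the same plate. Four gut bacterial strains were grown anaerobically in mGAM at 37 °C for 27 h in 80 µL wells, starting at OD 0.1 before a 1:1 dilution, with compounds at 20 µM final (sweeteners 50 µM). Whole cultures were extracted with cold acetonitrile/methanol containing 0.1% formic acid, centrifuged, and amines were quantified by LC–triple-quadrupole MS (dynamic MRM) against external calibration curves with within-batch drift correction. Values are means of 2 biological replicates.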

| SMILES | fold change of Tryptamine concentration |
| --- | --- |
| CC(=O)OCC(=O)[C@@]12OC3(CCCC3)O[C@@H]1C[C@H]1[C@@H]3CCC4=CC(=O)C=C[C@]4(C)[C@@]3(F)[C@@H](O)C[C@@]12C [Amcinonide] (20 µM) | 1.05 (inactive) |
| OC[C@H]1O[C@@H](c2ccc(Cl)c(Cc3ccc(O[C@H]4CCOC4)cc3)c2)[C@H](O)[C@@H](O)[C@@H]1O [Empagliflozin] (20 µM) | 0.872 (inactive) |
| CC(CN(C)C)CN1c2ccccc2Sc2ccccc21 (stereo unspecified) [Trimeprazine tartrate] (20 µM) | 0.804 (inactive) |
| CCC(=O)O[C@]1(C(=O)SCF)[C@H](C)C[C@H]2[C@@H]3C[C@H](F)C4=CC(=O)C=C[C@]4(C)[C@@]3(F)[C@@H](O)C[C@@]21C [Fluticasone propionate] (20 µM) | 0.935 (inactive) |
| OC[C@H]1O[C@@H](n2cnc3cncnc32)[C@H](O)[C@@H]1O [Nebularine] (20 µM) | 0.943 (inactive) |
| C=C1[C@H](CO)[C@@H](O)C[C@@H]1n1cnc2c(=O)[nH]c(N)nc21 [Entecavir] (20 µM) | 0.999 (inactive) |
| O=C1CN(/N=C/c2ccc(-c3ccc([N+](=O)[O-])cc3)o2)C(=O)N1 [Dantrolene sodium salt] (20 µM) | 1.01 (inactive) |
| CN1CCCN=C1/C=C/c1cccs1 [Pyrantel tartrate] (20 µM) | 1.08 (inactive) |
| C[C@H](CCc1ccccc1)NC[C@H](O)c1ccc(O)c(C(N)=O)c1 [Dilevalol] (20 µM) | 0.98 (inactive) |
| CN1CCC(=C2c3ccccc3CCc3sccc32)CC1 [Pizotifen malate] (20 µM) | 0.924 (inactive) |
| CCOC(=O)c1ccc(C#Cc2ccc3c(c2)C(C)(C)CCS3)nc1 [Tazarotene] (20 µM) | 1.22 (inactive) |
| CCC(=O)OCC(=O)[C@@]1(OC(=O)CC)[C@@H](C)C[C@H]2[C@@H]3CCC4=CC(=O)C=C[C@]4(C)[C@@]3(Cl)[C@@H](O)C[C@@]21C [Beclomethasone dipropionate] (20 µM) | 0.937 (inactive) |
| CC1=NN(c2ccccc2)C(=O)C1 [Edaravone] (20 µM) | 1.01 (inactive) |
| CO/N=C(\C(=O)N[C@@H]1C(=O)N2C(C(=O)OCOC(=O)C(C)(C)C)=C(/C=C\c3scnc3C)CS[C@H]12)c1csc(N)n1 [Cefditoren Pivoxil] (20 µM) | 1 (inactive) |
| Nc1ncnc2c1ncn2[C@@H]1O[C@H](CO)[C@@H](O)[C@@H]1O [Vidarabine] (20 µM) | 0.935 (inactive) |
| O=C(O)c1ccccc1Nc1cccc(C(F)(F)F)c1 [Flufenamic acid] (20 µM) | 0.989 (inactive) |
| CCc1ccc(CCOc2ccc(CC3SC(=O)NC3=O)cc2)nc1 (stereo unspecified) [Pioglitazone] (20 µM) | 0.977 (inactive) |

Test system: Escherichia coli IAI1
Assay: fold change of Putrescine concentration vs plate DMSO controls (fold change (ratio)); higher = more amine produced, active = hit call of the paper (significant change in both replicates, either direction)
Details: incubation time: 27 h, anaerobic, 37 °C
Outline: as §1

| SMILES | fold change of Putrescine concentration |
| --- | --- |
| CCCCCCCCCCCCCCCCCCCCCC(=O)Nc1ccn([C@@H]2O[C@H](CO)[C@@H](O)[C@@H]2O)c(=O)n1 [Enocitabine] (20 µM) | 1.01 (inactive) |
| COCC1=C(C(=O)OC(C)OC(=O)OC(C)C)N2C(=O)[C@@H](NC(=O)/C(=N\OC)c3csc(N)n3)[C@H]2SC1 (stereo partly specified) [Cefpodoxime proxetil] (20 µM) | 0.972 (inactive) |
| COc1cccc2c1C(=O)c1c(O)c3c(c(O)c1C2=O)C[C@@](O)(C(=O)CO)C[C@@H]3O[C@H]1C[C@H](N)[C@@H](O)[C@H](C)O1 [Epirubicin hydrochloride] (20 µM) | 1.07 (inactive) |
| CN1CCCN(C(c2ccccc2)c2ccc(Cl)cc2)CC1 (stereo unspecified) [Homochlorcyclizine dihydrochloride] (20 µM) | 1.03 (inactive) |
| COc1ccc(/C=C/C(=O)Nc2ccccc2C(=O)O)cc1OC [Tranilast] (20 µM) | 0.977 (inactive) |
| CC(C)Nc1ncccn1 [Isaxonine] (20 µM) | 1 (inactive) |
| CC(=O)N[C@@H](CS)C(=O)O [Acetylcysteine] (20 µM) | 1.03 (inactive) |
| C=C1C[C@@]23CC[C@H]4[C@@](C)(CCC[C@@]4(C)C(=O)O[C@@H]4O[C@H](CO)[C@@H](O)[C@H](O)[C@H]4O)[C@@H]2CC[C@]1(O[C@@H]1O[C@H](CO)[C@@H](O)[C@H](O)[C@H]1O[C@@H]1O[C@H](CO)[C@@H](O)[C@H](O)[C@H]1O)C3 [Stevioside] (50 µM) | 0.989 (inactive) |
| Nc1ccc(S(=O)(=O)Nc2nccs2)cc1 [Sulfathiazole] (20 µM) | 0.955 (inactive) |
| CC(=O)OCC(=O)[C@@]1(O)CC[C@H]2[C@@H]3CCC4=CC(=O)C=C[C@]4(C)[C@@]3(F)[C@@H](O)C[C@@]21C [Isoflupredone acetate] (20 µM) | 1 (inactive) |
| CC(=O)CCCCn1c(=O)c2c(ncn2C)n(C)c1=O [Pentoxifylline] (20 µM) | 1 (inactive) |
| CCN(CC)CCOC(=O)C1(C2CCCCC2)CCCCC1 [Dicyclomine hydrochloride] (20 µM) | 0.988 (inactive) |
| CC(=O)OCC(=O)[C@@]1(O)[C@H](C)C[C@H]2[C@@H]3CCC4=CC(=O)C=C[C@]4(C)[C@@]3(F)[C@@H](O)C[C@@]21C [Dexamethasone acetate] (20 µM) | 0.987 (inactive) |
| Cc1nc2n(c(=O)c1CCN1CCC(c3noc4cc(F)ccc34)CC1)CCCC2O (stereo unspecified) [Paliperidone] (20 µM) | 1.06 (inactive) |
| O=C(Nc1cccc2c(=O)cc(-c3nnn[nH]3)oc12)c1ccc(OCCCCc2ccccc2)cc1 [Pranlukast] (20 µM) | 1.02 (inactive) |
| CCC(Cc1c(I)cc(I)c(N)c1I)C(=O)O (stereo unspecified) [Iopanoic acid] (20 µM) | 1.1 (inactive) |
| C/C(=C\C(=O)OCCCCCCCCC(=O)O)C[C@@H]1OC[C@H](C[C@@H]2O[C@H]2[C@@H](C)[C@H](C)O)[C@@H](O)[C@H]1O [Mupirocin] (20 µM) | 0.182 (active) |
| CC(Oc1c(Cl)cccc1Cl)C1=NCCN1 (stereo unspecified) [Lofexidine] (20 µM) | 1.04 (inactive) |
| CCOc1ccc(NC(=O)CC(C)O)cc1 (stereo unspecified) [Bucetin] (20 µM) | 0.997 (inactive) |
| CN(C)CCc1c[nH]c2ccc(Cn3cncn3)cc12 [Rizatriptan benzoate] (20 µM) | 0.97 (inactive) |

| SMILES | fold change of Putrescine concentration |
| --- | --- |
| CC(C)OC(=O)C(C(=O)OC(C)C)=C1SC=CS1 [Malotilate] (20 µM) | 1.07 (inactive) |
| CC1CS(=O)(=O)CCN1/N=C/c1ccc([N+](=O)[O-])o1 (stereo unspecified) [Nifurtimox] (20 µM) | 0.949 (inactive) |
| CC(=O)OCC(=O)[C@@]12OC3(CCCC3)O[C@@H]1C[C@H]1[C@@H]3CCC4=CC(=O)C=C[C@]4(C)[C@@]3(F)[C@@H](O)C[C@@]12C [Amcinonide] (20 µM) | 1.02 (inactive) |
| OC[C@H]1O[C@@H](c2ccc(Cl)c(Cc3ccc(O[C@H]4CCOC4)cc3)c2)[C@H](O)[C@@H](O)[C@@H]1O [Empagliflozin] (20 µM) | 1.02 (inactive) |
| CC(CN(C)C)CN1c2ccccc2Sc2ccccc21 (stereo unspecified) [Trimeprazine tartrate] (20 µM) | 0.885 (inactive) |
| CCC(=O)O[C@]1(C(=O)SCF)[C@H](C)C[C@H]2[C@@H]3C[C@H](F)C4=CC(=O)C=C[C@]4(C)[C@@]3(F)[C@@H](O)C[C@@]21C [Fluticasone propionate] (20 µM) | 0.994 (inactive) |
| OC[C@H]1O[C@@H](n2cnc3cncnc32)[C@H](O)[C@@H]1O [Nebularine] (20 µM) | 0.795 (inactive) |
| C=C1[C@H](CO)[C@@H](O)C[C@@H]1n1cnc2c(=O)[nH]c(N)nc21 [Entecavir] (20 µM) | 0.972 (inactive) |
| O=C1CN(/N=C/c2ccc(-c3ccc([N+](=O)[O-])cc3)o2)C(=O)N1 [Dantrolene sodium salt] (20 µM) | 0.991 (inactive) |
| CN1CCCN=C1/C=C/c1cccs1 [Pyrantel tartrate] (20 µM) | 1.04 (inactive) |
| C[C@H](CCc1ccccc1)NC[C@H](O)c1ccc(O)c(C(N)=O)c1 [Dilevalol] (20 µM) | 1.02 (inactive) |
| CN1CCC(=C2c3ccccc3CCc3sccc32)CC1 [Pizotifen malate] (20 µM) | 1 (inactive) |
| CCOC(=O)c1ccc(C#Cc2ccc3c(c2)C(C)(C)CCS3)nc1 [Tazarotene] (20 µM) | 0.958 (inactive) |
| CCC(=O)OCC(=O)[C@@]1(OC(=O)CC)[C@@H](C)C[C@H]2[C@@H]3CCC4=CC(=O)C=C[C@]4(C)[C@@]3(Cl)[C@@H](O)C[C@@]21C [Beclomethasone dipropionate] (20 µM) | 0.954 (inactive) |
| CC1=NN(c2ccccc2)C(=O)C1 [Edaravone] (20 µM) | 1.03 (inactive) |
| CO/N=C(\C(=O)N[C@@H]1C(=O)N2C(C(=O)OCOC(=O)C(C)(C)C)=C(/C=C\c3scnc3C)CS[C@H]12)c1csc(N)n1 [Cefditoren Pivoxil] (20 µM) | 0.864 (inactive) |
| Nc1ncnc2c1ncn2[C@@H]1O[C@H](CO)[C@@H](O)[C@@H]1O [Vidarabine] (20 µM) | 1.11 (inactive) |
| O=C(O)c1ccccc1Nc1cccc(C(F)(F)F)c1 [Flufenamic acid] (20 µM) | 1.03 (inactive) |
| CCc1ccc(CCOc2ccc(CC3SC(=O)NC3=O)cc2)nc1 (stereo unspecified) [Pioglitazone] (20 µM) | 1.02 (inactive) |
